Screening data (PubChem)
D2 ag-1 – activates the human D2 dopamine receptor | P14416 | HEK293 T-REx D2 cells, calcium flux agonist mode | activation, % at 2 µM | 340,000 tested, 0.53% active;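 active means activation over 3 SD above normal in the single-dose calcium agonist read, cut at about 30% in these data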
Target sequence (P14416 whole entry, looked up): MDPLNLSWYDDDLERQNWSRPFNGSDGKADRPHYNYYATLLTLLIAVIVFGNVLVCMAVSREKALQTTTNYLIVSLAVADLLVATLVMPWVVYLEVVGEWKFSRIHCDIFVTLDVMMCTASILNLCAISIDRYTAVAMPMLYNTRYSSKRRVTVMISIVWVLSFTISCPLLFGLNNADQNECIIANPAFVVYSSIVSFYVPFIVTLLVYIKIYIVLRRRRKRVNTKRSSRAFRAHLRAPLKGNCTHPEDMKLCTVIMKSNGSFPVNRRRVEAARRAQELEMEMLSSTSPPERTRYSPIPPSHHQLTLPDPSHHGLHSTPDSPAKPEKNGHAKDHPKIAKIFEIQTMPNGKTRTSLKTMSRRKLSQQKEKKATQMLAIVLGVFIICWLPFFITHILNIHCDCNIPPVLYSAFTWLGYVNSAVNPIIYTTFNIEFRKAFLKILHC
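Tetracycline-induced HEK293 T-REx cells with force-coupled D2 receptor, plated overnight at 30 C, loaded with no-wash calcium dye. After a 10 s baseline, compound was pin-added and calcium flux read kinetically for 180 s; calcium rises flagged agonists.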
D2 ag-2 – activates the human D2 dopamine receptor; P14416; DiscoveRx PathHunter D2 beta-arrestin, luminescence, 90 min; 100% = 57 uM dopamine signal; activation, % (no concentration beside the values); 360,000 tested, 0.084% active; AID 624465; in the data active means activation above about 40%; inconclusive means between about 15% and that limit
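DiscoveRx PathHunter D2 beta-arrestin cells (2,100/well) attached overnight, then compound-stimulated 90 min at 37 C in HBSS/10 mM HEPES/0.1% Tween-20 buffer; beta-galactosidase complementation read by luminescence after 1 h at ambient temperature. Dopamine 57 uM final (EC100) as control.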
D2 antagonist – D2 dopamine receptor (human) antagonism. 340,000 tested, 2% active. HEK293 TREx D2 cells, calcium flux, dopamine EC80. P14416. inhibition, % at 10 µM; in the data active means inhibition above about 30%; inactive means below that, where a call was filed
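Read-out: kinetic calcium fluorescence (1 cycle/s) in inducible HEK293 T-REx D2 cells after an EC80 dopamine addition that followed 180 s compound preincubation. Loss of the dopamine response indicates antagonism.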
D2 PAM-1 – human D2 receptor positive allosteric modulation; P14416; DiscoveRx D2 beta-arrestin cells, luminescence, 90 min; 100% = 57 uM dopamine signal; potentiation, % (no concentration beside the values); 360,000 tested, 0.23% active; AID 624464; in the data active means potentiation above about 50%; inconclusive means mostly about 30% to 49%
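D2 cells co-treated with compound plus 50 nM dopamine (EC20) for 90 min at 37 deg C to detect potentiation. Beta-arrestin recruitment was read as enzyme-fragment luminescence after 1 h at ambient temperature. Full response was set by 57 uM dopamine.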
D2 PAM-2 – D2 dopamine receptor (human) potentiation | 340,000 tested, 0.34% active | potentiation, % at 10 µM | HEK293 T-REx D2, calcium flux, EC20 dopamine potentiation | P14416;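 active means potentiation over 3 SD above the plate norm, cut at about 30% in these data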
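Potentiation of an EC20 dopamine calcium response is measured in a force-coupled, tetracycline-inducible Hek293 Trex D2 line. Compound-only kinetic reads over 180 s flag agonists before dopamine addition.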
Each line names hits and unclear results; the compound was inactive in the other large screens. Rows were chosen to be rich in hits. Some 2.4% of all compounds tested hit in one or more screens of this group.

O=C(Nc1nc(-c2ccccc2)cs1)c1ccco1	none
Cn1c(=O)c2c(nc(-n3ccnc3)n2Cc2ccc([N+](=O)[O-])cc2)n(C)c1=O	D2 antagonist 30.6
CC(=O)NC12CC3CC(C1)CC(C(=O)OCC(=O)Nc1c(F)cccc1F)(C3)C2	D2 antagonist 37.0
Cc1ccc(C(=O)N2CCOCC2)cc1S(=O)(=O)Nc1cccc(C)c1C	D2 antagonist 41.6
CCOc1ccc(/C=N/n2c(-c3ccccc3)n[nH]c2=S)cc1	D2 ag-2 inconclusive, D2 antagonist 41
O=S(=O)(NCC1CCCO1)c1ccc(S(=O)(=O)N(Cc2ccccn2)C2CC2)cc1 (stereo not drawn)	D2 antagonist 74.1
CCOC(=O)C1CCN(C(=O)c2cc(S(=O)(=O)N3CCCCCC3)ccc2OC)CC1	D2 antagonist 38
O=C1CN=C(Nc2ccccc2Cl)N1c1ccccc1	D2 antagonist 36
NC(=O)CCC(NC(=O)c1ccc(Cl)cc1)C(=O)NCCc1ccc2c(c1)OCCO2 (stereo not drawn)	D2 antagonist 42
Cc1ccc(NC(=O)c2c(C)nn(-c3ccccc3)c2-n2cccc2)c(Cl)c1	none (no result: D2 ag-2, D2 antagonist, D2 PAM-1)
Cc1cc(C=C2C(=O)c3ccccc3C2=O)c(C)n1-c1ccc(Cl)cc1	D2 antagonist 33
COc1cccc(/C=N\NC(=O)c2cc(OCC(F)(F)F)ccc2OCC(F)(F)F)c1	D2 PAM-2 30.8
Cc1cc(N/N=C/c2ccc(O)cc2O)nc(-c2ccccc2O)n1	D2 ag-2 41.5, D2 PAM-1 inconclusive
Cc1nn(Cc2noc(C(=O)NCc3cccc(F)c3)n2)c(C)c1Br	none (no result: D2 ag-2, D2 antagonist, D2 PAM-1)
O=C(C1CC1)N1CCc2cc(Br)cc(S(=O)(=O)NC3CCCCC3)c21	D2 antagonist 40
N#Cc1c(NCCN)nc(NCc2ccccc2)c2c1CCN(Cc1ccccc1)C2	none (no result: D2 ag-1, D2 antagonist, D2 PAM-2)
Cn1c(=O)c(NC2CCCCC2)c2c3c(cccc31)C(=O)c1ccccc1-2	D2 ag-1 110, D2 antagonist 60
CCCCCCSc1ccc(-c2nc3ccc(C)cn3c2NCc2ccccc2)cc1OC	none
Nc1ncc2[nH]c(N)nc2n1	none (no result: D2 ag-1, D2 antagonist, D2 PAM-2)
CN1/C(=C\C(=O)Nc2ccc(Cl)cc2)C(C)(C)c2ccccc21	none
COc1ccccc1N1CCN(C(=O)C2CCN(S(=O)(=O)c3cn(C)cn3)CC2)CC1	none (no result: D2 ag-2, D2 antagonist, D2 PAM-1)
Cc1nc(C)c(-c2ccc(SCC(=O)Nc3ccc(Cl)c(Cl)c3)nn2)s1	none (no result: D2 ag-2, D2 antagonist, D2 PAM-1)
Cc1ccc(C)c(NC(=O)CN2C(=O)NC(CCc3ccccc3)C2=O)c1 (stereo not drawn)	none (no result: D2 ag-1, D2 antagonist, D2 PAM-2)
C=CCOc1ccc(/C=C/C(=O)OCC(=O)NC2CCCCCCC2)cc1	D2 antagonist 43
CC(=O)N1c2ccc(S(=O)(=O)NCC3CCC(C(=O)Nc4cc(C)cc(C)c4)CC3)cc2CC1C (stereo not drawn)	none (no result: D2 ag-2, D2 antagonist, D2 PAM-1, D2 PAM-2)
O=C(NCc1cccnc1)c1ccc(-c2ccccc2[N+](=O)[O-])o1	D2 antagonist 85.3
CCNC(=O)COC(=O)C1CCN(S(=O)(=O)c2ccc3c(c2)OCCO3)CC1	none
COc1ccc(OCc2cc(C(=O)N3CCCC(CO)C3)no2)c2ccccc12 (stereo not drawn)	D2 PAM-1 74
Cc1ccc([N+](=O)[O-])cc1Nc1nc(N2CCCC2)nc(N2CCCC2)n1	D2 antagonist 35
COc1ccccc1NC(=O)Cn1c(=O)n(C)c(=O)c2sc3c(c21)COC(C)(C)C3	D2 antagonist 32
COc1ccc(C2Nc3ccccc3C(=O)N2c2ccccc2)cc1CN1CCOCC1 (stereo not drawn)	D2 antagonist 30.1
CN(C)c1nc2n(c(=O)n1)C(C#N)CS2 (stereo not drawn)	D2 antagonist 33
O=C(NCC(c1ccc(F)cc1)N1CCOCC1)c1nn(-c2ccccc2)c(=O)c2ccccc12 (stereo not drawn)	D2 antagonist 70
COc1ccc(F)cc1-c1cc(C(=O)NCc2cc(C(F)(F)F)cc(C(F)(F)F)c2)[nH]n1	none (no result: D2 ag-1, D2 antagonist, D2 PAM-2)
CCCn1c(CCC(=O)Nc2ccc(OCC)cc2)nc2cccnc21	none (no result: D2 ag-2, D2 antagonist, D2 PAM-1)
COc1cc(C(=O)OCCn2c(=O)c3c(ncn3CCN(C)C)n(C)c2=O)cc(OC)c1OC	D2 antagonist 34
CCOC(=O)Cn1c(=O)oc2cc(S(=O)(=O)N3CCN(c4cccc(C)c4C)CC3)ccc21	none (no result: D2 ag-2, D2 antagonist, D2 PAM-1)
CCOc1ccc(C2CC(=O)N(c3cccc(F)c3)C3=C2C(=O)OC3)cc1 (stereo not drawn)	none (no result: D2 ag-2, D2 antagonist, D2 PAM-1)
CCOC(=O)c1c(NC(C)=O)sc2c1CCN(Cc1ccccc1)C2	none
C=CCN(c1ccccc1)S(=O)(=O)c1cccc(C(=O)Nc2ccc(N3CCOCC3)cc2)c1	none
Cc1nc2ccccc2c(=O)n1/N=C/c1ccc(O)c(O)c1O	D2 ag-2 48
CCOc1ccc(NC(=O)CN(C)C(=O)c2cc3c(s2)CCC3)cc1OCC	none (no result: D2 ag-1, D2 antagonist, D2 PAM-2)
COc1cccc(CNC(=O)CCS(=O)(=O)c2cc3c4c(c2)CCN4C(=O)CC3)c1	none (no result: D2 ag-1, D2 ag-2, D2 antagonist, D2 PAM-1)
O=C(NCC(c1cccnc1)N1CCN(Cc2ccccc2)CC1)C(=O)Nc1cccc(Cl)c1 (stereo not drawn)	none (no result: D2 ag-2, D2 antagonist, D2 PAM-1)
Cc1ccc(C(=O)c2cn(Cc3ccccc3F)c3cc4c(cc3c2=O)OCO4)cc1	none (no result: D2 ag-2, D2 antagonist, D2 PAM-1)
CSc1oc(-c2ccccc2)nc1S(=O)(=O)c1ccc(C)cc1	D2 antagonist 34
COc1ccc(-c2nc(NC(=O)c3ccco3)sc2C)cc1	none (no result: D2 ag-1, D2 antagonist, D2 PAM-2)
COc1cc(NS(=O)(=O)c2cc3c(cc2C)N(C)CCO3)cc(OC)c1OC	none (no result: D2 ag-2, D2 antagonist, D2 PAM-1)
c1ccc(CN2C3=NCCCN3c3ccccc32)cc1	none
CC(=O)c1cccc(NC(=O)c2ccc(-c3ccccc3[N+](=O)[O-])o2)c1	D2 antagonist 32.8
CN(C(=O)CSc1nc(-c2ccccc2)no1)c1ccc(F)cc1	none (no result: D2 ag-2, D2 antagonist, D2 PAM-1, D2 PAM-2)
Nc1nonc1OCCOCCOCCOc1nonc1N	none
CC12CCC(=O)N1C(C(=O)N1CCN(c3cccc(Cl)c3)CC1)CS2 (stereo not drawn)	D2 antagonist 71
O=C(Nc1ccc(S(=O)(=O)N2CCCCC2)cc1)c1ccc(CN2CCOCC2)cc1	D2 PAM-2 42 (no result: D2 ag-1, D2 antagonist)
COc1ccc(NC(=O)CN(C)C(=O)Cc2ccc3c(c2)OCCO3)cc1	none
CS(=O)(=O)N1CCc2cc(C(=O)N3CCCCC3)ccc21	none
CCOc1ccc(-c2nnc(NC(=O)Cc3ccc(OC)cc3)o2)cc1	D2 antagonist 35
Cn1ncc2c(O/N=C(\N)c3ccc(C(C)(C)C)cc3)ncnc21	D2 ag-2 86, D2 PAM-1 85
CC(C)Oc1ccc(N2CC(C(=O)NC3=NCCS3)CC2=O)cc1 (stereo not drawn)	none
CCOC(=O)C1(CC2CC2)CCN(Cc2ccc(C(=O)OC)cc2)CC1	D2 antagonist 72
COC(=O)c1ccc2c(c1O)C(=O)c1ccccc1C2=O	D2 PAM-1 107.1
CSc1ncccc1C(=O)OCc1c(F)cccc1Cl	D2 PAM-2 30
O=C(CCCN=C1NS(=O)(=O)c2ccccc21)OCc1cc([N+](=O)[O-])cc2c1OCOC2	none
